Bioassay records: PubChem, National Center for Advancing Translational Sciences (NCATS)
HT1080 IDH1KD tx = toxicity to HT-1080 IDH1 knockdown cells (counter line); HT-1080 IDH1 knockdown viability, ATP luminescence, 48 h; Potency, µM (doses to about 46.1 µM), without a hit: at the highest dose activity, negative = toxicity, actives largely listed as cytotoxic; actives 2% (n = 360,000); AID 686971;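 note: potency is the fitted concentration of half-maximal effect; 0% = DMSO wells and -100% = cell-free medium wells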
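Cytotoxicity counter-line: IDH1KD HT-1080, 48 h, CellTiter-Glo. Curves classed by r2, magnitude and activity.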
DT40 TDP1 CPT = growth inhibition of DT40 Tdp1-/-;hTDP1 cells with camptothecin (screen for TDP1 inhibitors). Potency, µM (highest dose often 46.2 µM), for inactives: at the highest dose activity change, negative = growth inhibition, actives largely listed as inhibitors. AID 686979. chicken DT40 Tdp1-/-;hTDP1 cells + 20 nM CPT, ATP luminescence, 48 h. actives 12% (n = 420,000); note: potency is the fitted concentration of half-maximal effect; nearly all actives have a fitted effect of over 55% in size
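Chicken DT40 Tdp1-/- cells complemented with human TDP1, 400 cells/well, exposed to compounds plus 20 nM camptothecin for at least 48 h at 37 C; viability read as ATP content by CellTiter-Glo luminescence.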
ALOX12 inh = inhibitors of human 12S-lipoxygenase ALOX12. P18054. purified 12hLO, xylenol orange hydroperoxide absorbance. Potency, µM (titrated, usually from 108 µM), for the others: top-dose activity change, negative = inhibition, actives largely listed as inhibitors. actives 1.1% (n = 580,000). AID 1671190; note: potency is the fitted concentration of half-maximal effect
Target sequence (P18054 whole entry, looked up): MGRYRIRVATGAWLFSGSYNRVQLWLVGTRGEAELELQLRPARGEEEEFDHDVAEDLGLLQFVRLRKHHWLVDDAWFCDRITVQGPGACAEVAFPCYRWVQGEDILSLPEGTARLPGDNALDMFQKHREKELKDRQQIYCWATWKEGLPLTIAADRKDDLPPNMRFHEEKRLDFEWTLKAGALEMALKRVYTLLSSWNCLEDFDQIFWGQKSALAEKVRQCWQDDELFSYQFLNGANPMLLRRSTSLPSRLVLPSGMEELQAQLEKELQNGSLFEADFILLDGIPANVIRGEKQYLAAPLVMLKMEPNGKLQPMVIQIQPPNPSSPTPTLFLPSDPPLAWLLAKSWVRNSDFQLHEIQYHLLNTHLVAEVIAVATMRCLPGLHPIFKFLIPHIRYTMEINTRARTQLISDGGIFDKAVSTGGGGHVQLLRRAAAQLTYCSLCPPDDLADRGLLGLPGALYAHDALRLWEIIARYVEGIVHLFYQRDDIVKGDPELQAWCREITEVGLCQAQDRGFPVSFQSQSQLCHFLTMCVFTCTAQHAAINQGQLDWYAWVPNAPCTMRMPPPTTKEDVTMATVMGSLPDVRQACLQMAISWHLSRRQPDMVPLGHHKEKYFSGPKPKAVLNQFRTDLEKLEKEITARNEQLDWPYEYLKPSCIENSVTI
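Purified human 12hLO (150 nM final) in 25 mM Hepes, 0.01% Triton X-100, pH 7.0 was preincubated 15 min at room temperature with compound. Then 40 uM arachidonic acid was added, 30 min. Hydroperoxide was read by Fe-XO absorbance ratio 573/405 nm.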
HT1080-NT tox = kills 2HG-producing HT-1080-NT fibrosarcoma cells | AID 686970 | Potency, µM (titrated, usually from 46.1 µM), for inactives: at the top dose activity, negative = less viability, actives largely listed as cytotoxic | actives 1.6% (n = 360,000) | HT-1080-NT fibrosarcoma viability, CellTiter-Glo ATP luminescence, 48 h;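 note: NT is the 2HG producing partner of a matched IDH1 knockdown line; potency is the fitted concentration of half-maximal effect; 0% = DMSO-treated cells and -100% = media-only wells without cells; nearly all actives have a fitted effect of over 55% in size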
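Viability of the 2HG-overproducing fibrosarcoma line after 48 hours of compound exposure at 37 degrees C was determined by luminescence with CellTiter-Glo, and concentration-effect curves were then fitted and categorized.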
IL1B secr inh = inhibitors of inflammasome signaling (IL-1 beta secretion) | THP-1 LPS/ATP IL-1B secretion, AlphaLISA, 16 h; active compounds read low | activity change, % at 57.5 µM | actives 4.7% (n = 360,000); in the data active = activity change below about -50%; inconclusive = mostly about -30% to -49%
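Secreted IL-1B measured by AlphaLISA bead assay after 16 h compound exposure of THP-1 cells; compounds (final up to 57.5 uM) added 1 h before LPS (250 ng/mL) and ATP (1.25 mM) stimulation; lower signal means less secretion.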
DT40 TDP1 no CPT = qHTS for Inhibitors of human tyrosyl-DNA phosphodiesterase 1 (TDP1): qHTS in cells in absence of CPT; DT40 Tdp1-/- hTDP1 cells, no CPT, ATP luminescence, 48 h; Potency, µM (titrated, usually from 46.2 µM), inactives show top-dose activity change, negative = growth inhibition, actives largely listed as inhibitors; actives 15% (n = 420,000); AID 686978, 2013; note: potency is the fitted concentration of half-maximal effect; nearly all actives have a fitted effect of over 55% in size
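No-CPT arm: Tdp1-/-;hTDP1 DT40 cells (400/well) plus compounds, incubated ≥48 hr at 37 °C. Readout CellTiter-Glo luminescence.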
An asterisk follows results filed as active; [ ] = remark or other dose. This excerpt belongs to a sample that is enriched for hits. Unless noted, calls come from the whole dose curve; as a rule, active = well fitted curve in the direction sought with a large enough effect; inconclusive = small, poorly fitted or top-dose-only effect, or another doubt; inactive = no such curve, though single readings can be large; an effect the other way counts as inactive or inconclusive. Unless noted, % is set by controls: 0 for no effect and ±100 for the full control effect.

Screening CC1CCN(c2ccc(C(=O)NCc3ccco3)cc2[N+](=O)[O-])CC1 returned HT1080 IDH1KD tx -19%, DT40 TDP1 CPT inconclusive, ALOX12 inh -20%, HT1080-NT tox -6%, IL1B secr inh inconclusive and DT40 TDP1 no CPT inconclusive.
For COc1ccc(C2/C=C\CN(C(=O)C3CCCC3)[C@H](Cc3ccccc3)C(=O)N2Cc2ccc(F)cc2)cc1 (stereo partly drawn) the results were HT1080 IDH1KD tx -22%, DT40 TDP1 CPT 23µM*, ALOX12 inh -17%, HT1080-NT tox -17%, IL1B secr inh -22 and DT40 TDP1 no CPT inconclusive.
For CN(C)c1ccc(C(CNS(=O)(=O)c2ccc([N+](=O)[O-])cc2)N2CCCC2)cc1 (stereo not drawn) the results were HT1080 IDH1KD tx -1%, DT40 TDP1 CPT inconclusive, ALOX12 inh -24%, HT1080-NT tox -5%, IL1B secr inh inconclusive and DT40 TDP1 no CPT inconclusive.
`Cc1cccc(/C=C2/Sc3ccc(C(=O)NCCN4CCCC4)cc3NC2=O)c1` gave HT1080 IDH1KD tx -4%, DT40 TDP1 CPT inconclusive, ALOX12 inh inconclusive, HT1080-NT tox 8%, IL1B secr inh inconclusive and DT40 TDP1 no CPT 23µM*.
`Cc1ccc(CN2CCN(C(=O)CCC(=O)Nc3nnc(C(C)C)s3)CC2)c(C)c1` gave HT1080 IDH1KD tx -16%, DT40 TDP1 CPT inconclusive, ALOX12 inh -7%, HT1080-NT tox -22%, IL1B secr inh -86* and DT40 TDP1 no CPT inconclusive.
`NS(=O)(=O)c1ccc(NC(=O)c2cccc3cc4ccccc4nc23)cc1` gave HT1080 IDH1KD tx inconclusive, DT40 TDP1 CPT 5.8µM*, ALOX12 inh -7%, HT1080-NT tox 4%, IL1B secr inh inconclusive and DT40 TDP1 no CPT 5.2µM*.
For CC(=O)Nc1ccc(CN(C)c2c(C)nc3ccc(C(=O)NC4CCN(Cc5ccccc5)CC4)cn23)cc1 the results were HT1080 IDH1KD tx inconclusive, DT40 TDP1 CPT inconclusive, ALOX12 inh 20%, HT1080-NT tox inconclusive, IL1B secr inh -11 and DT40 TDP1 no CPT inconclusive.
`Cc1ccc(NC(=O)CN2C(=O)CSc3ccc(S(=O)(=O)N4CCCCC4)cc32)cc1` gave HT1080 IDH1KD tx inconclusive, DT40 TDP1 CPT inconclusive, ALOX12 inh -5%, HT1080-NT tox -3%, IL1B secr inh -89* and DT40 TDP1 no CPT -13%.
CCN(c1ccc(C)cc1)S(=O)(=O)c1nnc(NC(=O)C2CCCCC2)s1 was read as DT40 TDP1 CPT inconclusive, ALOX12 inh -9% and DT40 TDP1 no CPT 10µM*.
`COC(=O)c1cccc(COc2ccc(Cl)cc2Cl)c1` gave ALOX12 inh 10%.
Screening Cn1nc([N+](=O)[O-])nc1Sc1cccc2cccnc12 returned HT1080 IDH1KD tx -12%, DT40 TDP1 CPT 6.5µM*, ALOX12 inh -25%, HT1080-NT tox -21%, IL1B secr inh 90 and DT40 TDP1 no CPT 21µM*.
For CC(=O)N(C1CC1)C1CCOC2(CCN(C(=O)c3cn[nH]c3-c3ccccc3)CC2)C1 (stereo not drawn) the results were ALOX12 inh 4%.
Fc1ccc(CN2CC[C@H]3C=CCc4cccc(c43)C2)cc1 was read as HT1080 IDH1KD tx -12%, DT40 TDP1 CPT inconclusive, ALOX12 inh 30%, HT1080-NT tox -5%, IL1B secr inh 24 and DT40 TDP1 no CPT inconclusive.
Cc1cc(N2CCCC2)nc(N2CCN(C(=O)Nc3ccccc3)CC2)n1 was read as ALOX12 inh -55%.
CCC(Oc1ccccc1F)C(=O)Nc1c(C)cccc1C (stereo not drawn) was read as ALOX12 inh 14%.
CC(C)(C)c1csc(C2CN(CCC#N)CCO2)n1 (stereo not drawn) was read as ALOX12 inh -4%.
`COc1cccc(CN2C(=NC(=O)C3CC3)SC3CS(=O)(=O)CC32)c1` (stereo not drawn) gave HT1080 IDH1KD tx -12%, DT40 TDP1 CPT 1%, ALOX12 inh -14%, HT1080-NT tox 0%, IL1B secr inh 0 and DT40 TDP1 no CPT 15%.
COc1ccc2[nH]cc(CCNC(=O)C3Cn4cccc4C(=O)N3C)c2c1 (stereo not drawn) was read as ALOX12 inh 43%.
For CCCCn1cnc2c(Sc3c([N+](=O)[O-])ncn3C)nc(N)nc21 the results were HT1080 IDH1KD tx inconclusive, DT40 TDP1 CPT -12%, ALOX12 inh -10%, HT1080-NT tox -20%, IL1B secr inh -95* and DT40 TDP1 no CPT inconclusive.
For O=S(=O)(c1cccc(Br)c1)N1CCSCC1 the results were ALOX12 inh 11%.
Screening O=C(NC1CCN(c2cc(-c3ccc(Cl)cc3)[nH]n2)CC1)c1ccncc1 returned ALOX12 inh 34%.
Screening CC(=O)NC/C(C)=N\Nc1ccc([N+](=O)[O-])cc1 returned HT1080 IDH1KD tx 3.7µM*, DT40 TDP1 CPT inconclusive, ALOX12 inh inconclusive, HT1080-NT tox 4.6µM*, IL1B secr inh -23 and DT40 TDP1 no CPT inconclusive.
For Cc1ccc(NS(=O)(=O)c2ccc3nc(-c4ccccc4)[nH]c3c2)c(Br)c1 the results were DT40 TDP1 CPT 15µM*, ALOX12 inh 0% and DT40 TDP1 no CPT 23µM*.
C[C@@H](NC(=O)c1ncn2c1c(=O)[nH]c1cccnc12)c1ccccc1 was read as HT1080 IDH1KD tx -9%, DT40 TDP1 CPT -2%, ALOX12 inh -42%, HT1080-NT tox -8%, IL1B secr inh 46 and DT40 TDP1 no CPT -14%.
`COc1cccc(C(=O)Nc2cccc(C(=O)OCc3cc(=O)n4c5c(sc4n3)CCCC5)c2)c1` gave DT40 TDP1 CPT inconclusive, ALOX12 inh -9% and DT40 TDP1 no CPT 18µM*.
CCc1nn(C(C)C(=O)N2CCN(c3ccc(OC)cc3)CC2)c(=O)c2cc3occc3n12 (stereo not drawn) was read as HT1080 IDH1KD tx inconclusive, DT40 TDP1 CPT 4.6µM*, ALOX12 inh 0%, HT1080-NT tox -26%, IL1B secr inh 22 and DT40 TDP1 no CPT 7.3µM*.
`Fc1ccc(F)c(CN2CCC(Oc3ccccc3-c3nc(C4CCOCC4)no3)C2)c1` (stereo not drawn) gave ALOX12 inh 15%.
For CCCCn1nc(NC(=O)c2cccc(Cl)c2)c2cc3ccccc3nc21 the results were DT40 TDP1 CPT inconclusive, ALOX12 inh -4% and DT40 TDP1 no CPT inconclusive.
CC1=C(C(=O)OC(C)C)C(C)C(C(=O)OC(C)C)=C(C)N1 was read as HT1080 IDH1KD tx 3%, DT40 TDP1 CPT 11µM*, ALOX12 inh -15%, HT1080-NT tox 6%, IL1B secr inh inconclusive and DT40 TDP1 no CPT inconclusive.
Screening COc1ccc2c(c1)CCc1c(C(=O)N3CCOCC3)noc1-2 returned HT1080 IDH1KD tx -22%, DT40 TDP1 CPT -27%, ALOX12 inh 15%, HT1080-NT tox -13%, IL1B secr inh -18 and DT40 TDP1 no CPT -32%.
CCCCn1nnnc1C(c1ccccc1)N1CCN(c2ccc(C)cc2)CC1 (stereo not drawn) was read as HT1080 IDH1KD tx -25%, DT40 TDP1 CPT inconclusive, ALOX12 inh 0%, HT1080-NT tox -21%, IL1B secr inh -27 and DT40 TDP1 no CPT 18µM*.
